Measured values: PubChem BioAssay (EPA / NIEHS)
The source made the active and inactive calls. Rule for the calls: active = hit-call score of the fitted dose curve at least 0.9, where 1 is the maximum; inactive = score below 0.9.

read-out: Plasminogen activator inhibitor-1 (PAI1), SERPINE1 (gene 5054); experiment: BSK_BE3C_PAI1: BioMAP Diversity Plus: BE3C Assay for Plasminogen activator inhibitor-1 (PAI1) Biomarker Activity (AID 2283037); conditions: primary human bronchial epithelial cells; actives raise or lower the signal
Method: BSK_BE3C is a cell-based, multiplexed-readout assay that uses bronchial epithelial cell, a human lung primary cell, with measurements taken at 24 hours after chemical dosing in a 96-well plate.BSK_BE3C_PAI1 is an assay component measured in the BSK_BE3C assay. It measures PAI-1 antibody related to regulation of gene expression using ELISA technology.Data from the assay component BSK_BE3C_PAI1 was analyzed into 1 assay endpoint. This assay endpoint, BSK_BE3C_PAI1, was analyzed with bidirectional fitting relative to DMSO as the negative control and baseline of activity. Using a type of binding reporter, gain or loss-of-signal activity can be used to understand changes in the signaling as they relate to the gene SERPINE1. Furthermore, this assay endpoint can be referred to as a primary readout, because this assay has produced multiple assay endpoints where this one serves a signaling function. To generalize the intended target to other relatable targets, this assay endpoint is annotated to the cytokine intended target family, where the subfamily is plasmogen activator inhibitor.
The levels of cell surface (or secreted, indicated by the prefix "s") biomarker endpoints were measured by ELISA. Overt cytotoxicity to cells in confluent adherent cultures (all systems other than the BT system) was assessed by measuring total protein levels using sulforhodamine B (SRB) staining in parallel cultures at the time of biomarker measurements, indicated as SRB endpoints. For proliferation assays for adherent cell types, individual cell types are cultured at sub-confluence and relative cell numbers quantified by SRB staining at time points optimized for each system (48 h: 3C and CASM3C systems; 72 h: BT and HDF3CGF systems; 96 h: SAg system). SRB was performed by staining cells with 0.1% SRB after fixation with 10% TCA and reading wells at 560 nm.Viability and proliferation of PBMC (T cells) was quantified by Alamar Blue reduction for the SAg and BT systems. For PBMC viability (referred to as PBMC Cytotoxicity within the assay endpoint names), cells were plated (75,000/well in a 96-well plate) and then chemical samples added for 1 h before addition of activators, SEB and TSST-1 (20 ng/mL final concentration each). Cells were incubated for 90 h. Then, Alamar Blue (20 uL/well) (Invitrogen, Cat DAL1100) was added for 6 h, and the plates were read with a fluorescence microplate reader at 546/580 nm (excitation/emission). For PBMC proliferation, cells were plated and activated as above but incubated for only 16 h prior to addition of Alamar Blue. Plates were read after 6 h.

SMILES | outcome | AC50
Cc1cn([C@H]2C=C[C@@H](CO)O2)c(=O)[nH]c1=O | inactive | –
C#CC(O)C(CC)CCCC (stereo not given) | inactive | –
NC=O | inactive | –
Oc1ccccc1O | inactive | –
COC(=O)[C@H]1[C@H]2C[C@@H]3c4[nH]c5cc(OC)ccc5c4CCN3C[C@H]2C[C@@H](OC(=O)c2cc(OC)c(OC)c(OC)c2)[C@@H]1OC | inactive | –
CCN(CC)CCOc1ccc(C(=C(Cl)c2ccccc2)c2ccccc2)cc1 | – | 26.1 µM (active)
Cc1c(C)c2c(c(C)c1O)CCC(C)(COc1ccc(CC3SC(=O)NC3=O)cc1)O2 (stereo not given) | – | 14.7 µM (active)
NC(=Nc1ccccc1)Nc1ccccc1 | inactive | –
COc1ccc(OC(F)(F)F)cc1CN[C@H]1CCCN[C@H]1c1ccccc1 | inactive | –
Cc1cc(Cc2ccc(N)c(C)c2)ccc1N | inactive | –
CO[C@@H]1COCC[C@@H]1N[C@@H]1CC[C@@](C(=O)N2CCc3ncc(C(F)(F)F)cc3C2)(C(C)C)C1 | inactive | –
N[C@@H](Cc1c[nH]c2ccccc12)C(=O)O | inactive | –
O=C1OC(c2ccc(O)cc2)(c2ccc(O)cc2)c2ccccc21 | inactive | –
S=c1[nH]c2ccccc2s1 | inactive | –
CCCCC(CC)COC(=O)CCCCCCCC(=O)OCC(CC)CCCC (stereo not given) | inactive | –
O=C1NC(=O)C(c2ccccc2)(c2ccccc2)N1 | inactive | –
CC(=O)OC1CC(C)OC(C)O1 (stereo not given) | inactive | –
C/C=C/C=C/C(=O)O | inactive | –
NC1CCCCC1 | inactive | –
NCCOCCOCCN | inactive | –

SMILES | outcome | AC50
CC(C)(O)c1ccc(CNC(=O)c2cccnc2Oc2ccc(F)cc2)cc1 | inactive | –
OCC(O)CO | inactive | –
CN(C)CCCN(C)CCCN(C)C | inactive | –
CCCCCCC(CCCCCCCCCCC(=O)OCC(COC(C)=O)OC(C)=O)OC(C)=O (stereo not given) | – | 7.39 µM (active)
CC(=O)OCC(COC(C)=O)OC(C)=O | inactive | –
CC(C)OC(=O)C(C)(C)Oc1ccc(C(=O)c2ccc(Cl)cc2)cc1 | inactive | –
CC1=C(C)S(=O)(=O)CCS1(=O)=O | inactive | –
COC(=O)CCC(=O)OC | inactive | –
O=C1O[C@H]([C@H](O)CO)C(O)=C1O | inactive | –
CC(=O)S[C@H](C(=O)N[C@H]1Cc2ccccc2[C@H]2CCC[C@@H](C(=O)O)N2C1=O)C(C)C | inactive | –
O=C(O)c1cccnc1 | inactive | –
CCCCc1nc2cccnc2n1Cc1ccc(-c2ccccc2-c2nnn[nH]2)cc1 | inactive | –
O=[Si]=O | inactive | –
COC(=O)CCCC(=O)OC | inactive | –
CC(C)(C)c1ccccc1 | inactive | –
C=CCc1ccc(OC)c(OC)c1 | inactive | –
CC(C)COC(=O)CCCCC(=O)OCC(C)C | inactive | –
O=C(NS(=O)(=O)/C=C/c1cccs1)c1ccc(F)cc1Br | inactive | –
Nc1nc(=S)c2[nH]cnc2[nH]1 | inactive | –
CCCCCCCC(=O)OC | inactive | –
